# Results published in PubChem BioAssay (NCATS).
# Records with an inconclusive call do not appear. Values without a mark were called inactive. Active and inactive are the calls of the source. Calls follow the shape of the dose curve; as a rule, active = well fitted inhibition curve with a large enough effect; inconclusive = small, poorly fitted or top-dose-only effect; inactive = no such curve, though single readings can be large or run the other way.
# Target: Glutaminase kidney isoform, mitochondrial (Homo sapiens) (UniProt O94925)
# Sequence (O94925 whole entry, looked up, canonical isoform): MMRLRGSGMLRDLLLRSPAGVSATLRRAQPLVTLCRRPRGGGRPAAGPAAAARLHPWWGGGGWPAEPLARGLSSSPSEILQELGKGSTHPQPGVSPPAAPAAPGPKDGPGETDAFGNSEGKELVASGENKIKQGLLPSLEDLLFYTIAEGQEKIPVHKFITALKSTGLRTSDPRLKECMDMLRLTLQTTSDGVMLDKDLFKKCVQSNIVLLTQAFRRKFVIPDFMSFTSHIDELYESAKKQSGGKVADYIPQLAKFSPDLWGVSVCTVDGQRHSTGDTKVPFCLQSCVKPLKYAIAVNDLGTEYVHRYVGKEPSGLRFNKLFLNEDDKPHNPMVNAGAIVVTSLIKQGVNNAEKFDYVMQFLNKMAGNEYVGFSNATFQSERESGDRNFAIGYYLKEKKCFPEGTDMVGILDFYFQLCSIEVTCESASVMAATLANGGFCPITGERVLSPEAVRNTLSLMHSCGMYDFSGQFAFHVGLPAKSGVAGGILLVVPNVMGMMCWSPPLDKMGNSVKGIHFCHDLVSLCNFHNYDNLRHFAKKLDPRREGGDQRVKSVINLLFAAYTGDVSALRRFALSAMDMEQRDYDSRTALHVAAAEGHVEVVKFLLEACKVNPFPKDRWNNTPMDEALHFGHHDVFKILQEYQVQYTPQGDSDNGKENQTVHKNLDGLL
# Assay: qHTS for Inhibitors of Glutaminase (GLS): LOPAC Validation (AID 624146); also: nearly all actives have a fitted effect of over 60% in size;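 as to activity change, negative = inhibition: glutamate product detected by oxidase and peroxidase coupled Amplex red fluorescence gain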
# Conditions: glutaminase enzyme activity inhibition; series mostly up to 46.1 µM; activity change, negative = inhibition: at the top concentration
# How it was run: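 hKGA in 45 mM KH2PO4 pH 8.2, 0.02% Tween-20 with pin-transferred compounds; 1 mM L-glutamine (stock) plus glutamate oxidase/HRP/Amplex Red coupling added. Fluorescence read initially and after 30 min at RT.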
# % is scaled to controls: 0 for no effect and ±100 for the full control effect; potency is read from the fitted curve at half-maximal effect.
Compound,"activity change, negative = inhibition",Potency
OCC1O[C@H](O)C(Cl)C(O)C1O (some centres undefined),-15.6%,
O=C(O)c1cc(=O)c2ccccc2[nH]1,-8.55%,
C=C[C@H]1CN2CC[C@@H]1C[C@@H]2[C@@H](O)c1ccnc2ccc(OC)cc12,-3.08%,
O=C1C(SCCO)=C(SCCO)C(=O)c2ccccc21,,10 µM (active)
CN1CCc2cccc3c2C1Cc1ccc(O)c(O)c1-3 (centres undefined),,4.47 µM (active)
Cc1ccc(S(=O)(=O)/C=C/C#N)cc1,,12.6 µM (active)
CO/N=C(\C(=O)N[C@@H]1C(=O)N2C(C(=O)O)=C(COC(C)=O)CS[C@H]12)c1csc(N)n1,-13.5%,
CC(C)(C)c1ccc(S(=O)(=O)/C=C/C#N)cc1,,7.08 µM (active)
O=C(O)CNC(=O)C(CS)Cc1ccccc1 (centres undefined),-22.3%,
c1ccc(-c2ccccn2)nc1,-8.12%,
CC(COc1ccc(/C=C/c2ccccc2)cc1)[N+](C)(C)C (centres undefined),6.13%,
CC(C)NCC(O)COc1cccc2ccccc12 (centres undefined),-2.81%,
O=C(CCCCCN1CCN(c2ccccc2-c2ccccc2)CC1)NC1CCCc2ccccc21 (centres undefined),-8.51%,
O=c1[nH]c2cc(C(F)(F)F)ccc2n1-c1cc(C(F)(F)F)ccc1O,-3.88%,
Nc1nc(Cl)nc2c1ncn2[C@@H]1O[C@H](CO)[C@@H](O)[C@H]1O,-16.2%,
Nc1nc(SCc2ccc([N+](=O)[O-])cc2)c2ncn([C@@H]3O[C@H](CO)[C@@H](O)[C@H]3O)c2n1,-1.35%,
Oc1cc2c(cc1O)CN(C(=S)NCCc1ccc(Cl)cc1)CCC2,,2.24 µM (active)
NC(=O)C(=O)O,-15.7%,
COC(=O)c1c(C)[nH]c(C)c1C(=O)c1ccccc1Cc1ccccc1,-14.4%,
